Where “and” joins values, the source holds several entries; their conditions need not be identical. Identical values can stand only once. Results filed as inconclusive are left out. Calls of active or inactive are those of the source. Calls come from the whole dose curve; as a rule, active = well fitted curve in the direction sought with a large enough effect; inconclusive = small, poorly fitted or top-dose-only effect, or another doubt; inactive = no such curve, though single readings can be large; an effect the other way counts as inactive or inconclusive.
Assays:
[1] = test system: Zika virus NS2B-NS3 protease (linked construct); assay: Primary screen NINDS Rhodamine qHTS for Zika virus inhibitors (AID 1347160); note: nearly all actives have a fitted effect of over 55% in size; note: potency is the fitted concentration of half-maximal effect
In short: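 Kinetic fluorescence (Ex 480 nm, Em 540 nm) over 15 min with 1.5 microM Rhodamine110 peptide and 25 nM linked protease.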

[2] = biological target: Calcium and integrin-binding protein 1 (Homo sapiens) (UniProt Q99828); assay: Primary qHTS for Identification of Calcium Integrin Binding Protein 1 (CIB1) Competitor (AID 1508620);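 note: GST tagged CIB1 binding a fluorescein labelled alphaIIb integrin peptide tracer; top concentration of the series differs between compounds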
Chain of Calcium and integrin-binding protein 1 (Homo sapiens) (Q99828 whole entry, looked up): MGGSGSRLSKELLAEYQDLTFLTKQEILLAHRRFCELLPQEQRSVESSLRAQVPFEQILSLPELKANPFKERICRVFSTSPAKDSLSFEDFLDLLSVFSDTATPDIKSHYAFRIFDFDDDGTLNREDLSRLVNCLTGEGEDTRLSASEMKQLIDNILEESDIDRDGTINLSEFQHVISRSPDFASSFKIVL
In short: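 Fluorescence polarization competition: CIB1-GST (1 uM final) preincubated with compound 15 min at room temperature, then FITC-labeled alphaIIb peptide (100 nM final) added for another 15 min. Polarization read at Ex 480/Em 540.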

[3] = Primary qHTS for inhibitors of nuclear receptor binding SET domain protein 2 (NSD2) in an isogenic RCH-ACV NSD2 p.E1099K mutant (9B) (AID 1645876); note: nearly all actives have a fitted effect of over 70% in size; note: potency is the fitted concentration of half-maximal effect
[4] = Primary qHTS for inhibitors of nuclear receptor binding SET domain protein 2 (NSD2) in an RCH-ACV wild type WT cells (2C) (AID 1645877); note: nearly all actives have a fitted effect of over 70% in size; note: potency is the fitted concentration of half-maximal effect
[5] = biological target: Glutathione peroxidase 1 (Homo sapiens) (UniProt P07203); assay: Primary qHTS Assay for Inhibitors of Recombinant Selenoprotein Glutathione Peroxidase 1 (GPX1) (AID 1845191); note: nearly all actives have a fitted effect of over 65% in size
Chain of Glutathione peroxidase 1 (Homo sapiens) (P07203 whole entry, looked up): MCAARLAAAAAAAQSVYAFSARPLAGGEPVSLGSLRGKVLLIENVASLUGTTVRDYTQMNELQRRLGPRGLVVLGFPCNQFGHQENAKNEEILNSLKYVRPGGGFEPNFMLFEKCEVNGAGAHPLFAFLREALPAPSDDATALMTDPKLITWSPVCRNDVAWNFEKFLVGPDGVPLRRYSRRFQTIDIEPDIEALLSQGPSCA
In short: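 Recombinant GPX1 (10 nM final) was preincubated with compound for 30 min at room temperature, then reacted with 1 mM GSH, 0.5 mM CHP, 0.5 mM NADPH and 100 nM glutathione reductase; NADPH fluorescence (340/450 nm) was read at 0 and 15 min.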

[6] = biological target: Phospholipid hydroperoxide glutathione peroxidase GPX4 (Homo sapiens) (UniProt P36969); assay: Primary qHTS Assay for Inhibitors of Recombinant Selenoprotein Glutathione Peroxidase 4 (GPX4) (AID 1845192); details: outcome: dose series up to 50 µM unless noted; note: nearly all actives have a fitted effect of over 65% in size
Chain of Phospholipid hydroperoxide glutathione peroxidase GPX4 (Homo sapiens) (P36969 whole entry, looked up): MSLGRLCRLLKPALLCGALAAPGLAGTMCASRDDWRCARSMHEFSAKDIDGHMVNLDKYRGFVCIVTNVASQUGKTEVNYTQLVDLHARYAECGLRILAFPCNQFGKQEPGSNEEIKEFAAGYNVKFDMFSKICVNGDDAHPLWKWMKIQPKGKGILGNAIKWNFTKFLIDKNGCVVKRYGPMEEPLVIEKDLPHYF
In short: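 GR-coupled readout: 100 nM GR, 1 mM GSH, 0.5 mM NADPH; NADPH fluorescence (ex 340/em 450 nm) read at t=0 and after 15 min RT. GPX4 200 nM, preincubated 30 min with compound; substrate 0.5 mM CHP.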

[7] = biological target: Luciferin 4-monooxygenase (Photinus pyralis) (UniProt P08659); assay: Primary firefly luciferase (FLuc) qHTS assay for identification of artifact compounds. (AID 1845220); note: nearly all actives have a fitted effect of over 60% in size
In short: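 In this counter-screen for luciferase artifacts, test compounds met substrate (10 uM each luciferin and ATP) before 10 nM enzyme started the reaction. Light output was measured 5 min later.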

[8] = Primary fluorescence-based thiol-reactive (MSTI) qHTS assay for identification of artifact compounds. (AID 1845221);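 note: thiol-reactive compounds lower the probe fluorescence signal; nearly all actives have a fitted effect of over 65% in size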
In short: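 First, 4 uM MSTI in 2% DMSO/PBS pH 7.4 was dispensed; next, compounds were added; then plates sat 1 h at room temperature without light. Finally, emission at 598 nm was recorded.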

[9] = test system: Nanoluciferase (engineered Oplophorus gracilirostris luciferase); assay: Primary Nanoluciferase (NLuc) qHTS assay for identification of artifact compounds. (AID 1845222);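 note: NLuc secreted into diluted conditioned medium of S16 cells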
In short: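 Using secreted nanoluciferase in S16 culture medium (0.22 um filtered, 1:55 dilution), compounds were preincubated 15 min at RT. Signal was generated with Nano-Glo reagent (1:100) over 5 min.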

[10] = test system: C33A; assay: Primary qHTS to identify gynecologic anti-cancer compounds using libraries of approved drugs and bioactive compounds (AID 1345084); details: Gynecologic cancer cell panel viability, ATPlite luminescence, 48 h; series mostly up to 57.5 µM; note: nearly all actives have a fitted effect of over 55% in size; note: potency is the fitted concentration of half-maximal effect
In short: (§1)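 48 h compound exposure at 37 C, 5% CO2; five-point qHTS. ATPlite luminescence readout of cell ATP.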

[11] = test system: CASKI; assay: as above; details: Gynecologic cancer cell panel viability, ATPlite luminescence, 48 h; series mostly up to 57.5 µM
In short: as §1

[12] = test system: Es-2; assay: as above; details: Gynecologic cancer cell panel viability, ATPlite luminescence, 48 h; series mostly up to 57.5 µM
In short: as §1

[13] = test system: HeLa; assay: as above; details: Gynecologic cancer cell panel viability, ATPlite luminescence, 48 h; series mostly up to 57.5 µM
In short: as §1

[14] = test system: Hek293T; assay: as above; details: Gynecologic cancer cell panel viability, ATPlite luminescence, 48 h, control line for the selectivity index; series mostly up to 57.5 µM
In short: as §1

[15] = test system: JEG-3; assay: as above; details: Gynecologic cancer cell panel viability, ATPlite luminescence, 48 h; series mostly up to 57.5 µM
In short: as §1

[16] = test system: OV90; assay: as above; details: Gynecologic cancer cell panel viability, ATPlite luminescence, 48 h; series mostly up to 57.5 µM
In short: as §1

[17] = test system: PA-1; assay: as above; details: Gynecologic cancer cell panel viability, ATPlite luminescence, 48 h; series mostly up to 57.5 µM
In short: as §1

[18] = test system: Tov-21-G; assay: as above; details: Gynecologic cancer cell panel viability, ATPlite luminescence, 48 h; series mostly up to 57.5 µM
In short: as §1

[19] = test system: Tov112D; assay: as above; details: Gynecologic cancer cell panel viability, ATPlite luminescence, 48 h; series mostly up to 57.5 µM
In short: as §1

[20] = test system: Zika virus NS2B-NS3 protease (unlinked complex); assay: Primary screen GU Rhodamine qHTS for Zika virus inhibitors: Unlinked NS2B-NS3 protease assay (AID 1347159); note: nearly all actives have a fitted effect of over 60% in size; note: potency is the fitted concentration of half-maximal effect
In short: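 A qHTS format was used, with compound concentrations ranging up to 114 microM. Each compound was preincubated with 25 nM NS2B-NS3 protease, and the substrate was then added at 1.5 microM. Curves were fitted with a 4-parameter Hill model.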

Measured: Potency

Cc1cc(C)c(NC(=O)N(Cc2ccc3c(c2)Cc2ccccc2-3)C2CCCCCC2)c(C)c1
not listed: [20]
inactive: all other assays above

COc1cc(-c2cc(-c3cccc(O)c3)cnc2N)cc(OC)c1OC
active: [3] 10.3 µM | [4] 12.9 µM
not listed: [6] | [18] | [19]
inactive: all other assays above

C[N+]1(C)[C@@H]2CC[C@H]1CC(OC(=O)C(O)c1ccccc1)C2 (stereo not given in full)
not listed: [4]
inactive: all other assays above

CCCCOc1ccc(-c2cncc(C(=O)NCc3cccnc3N3CCOCC3)c2)cc1Cl
inactive: all assays above

CS(=O)(=O)c1ccc(-c2cn3ccccc3n2)cc1
active: [10] 10 µM | [11] 6.31 µM | [13] 12.6 µM | [14] 17.8 µM | [15] 7.08 µM | [16] 7.94 µM | [17] 17.8 µM | [18] 8.91 µM | [19] 7.94 µM

COc1ccc(C2(CNC(=O)[C@](C)(Cc3c[nH]c4ccccc34)NC(=O)Nc3ccc([N+](=O)[O-])cc3)CCCCC2)nc1
active: [4] 20.5 µM
not listed: [3] | [20]
inactive: all other assays above

COc1ccc(NS(=O)(=O)c2sc3ccc(Cl)cc3c2C)cc1N1CCNCC1
active: [3] 20.5 µM | [4] 12.9 µM
not listed: [6] | [8]
inactive: all other assays above

CO[C@@H]1[C@@H](O[C@H]2O[C@@H](C)[C@H](O[C@@H]3C[C@](C)(O)[C@H](O)[C@@H](C)O3)[C@@H](N(C)C)[C@@H]2O)[C@@H](CC=O)C[C@@H](C)[C@@H](O[C@H]2CC[C@H](N(C)C)[C@H](C)O2)/C=C/C=C/C[C@@H](C)OC(=O)C[C@H]1O
not listed: [4]
inactive: all other assays above

Cc1nnsc1C(=O)Nc1ccc(-n2nc(C(F)(F)F)cc2C(F)(F)F)cc1
active: [3] 20.5 µM | [4] 11.5 µM
not listed: [1] | [20]
inactive: all other assays above

CN(CC(=O)N(Cc1ccc(C2CCCCC2)cc1)c1ccc(C(=O)O)cc1)S(=O)(=O)c1c(F)c(F)c(F)c(F)c1F
active: [20] 2.51 µM | [1] 2.82 µM | [3] 7.28 µM | [4] 4.59 µM | [15] 25.1 µM
inactive: [2] | [5] | [6] | [7] | [8] | [9] | [12]

C[C@@H](O[C@H]1OCCN(Cc2n[nH]nc2CN(C)C)[C@H]1c1ccc(F)cc1)c1cc(C(F)(F)F)cc(C(F)(F)F)c1
active: [3] 16.3 µM | [4] 14.5 µM
not listed: [6]
inactive: all other assays above

COc1cc(N2CCN(C(C)=O)CC2)ccc1Nc1ncc(Cl)c(Nc2ccc(N3CCN(C(C)=O)CC3)cc2OC)n1
active: [3] 8.17 µM and 16.6 µM | [4] 6.49 µM and 13.2 µM
inactive: [20] | [1] | [2] | [5] | [6] | [7] | [9] | [10] | [12] | [15]

— PubChem BioAssay (NCATS)
